These results are taken from PubChem BioAssay.

Activity calls are given as the source filed them. Rule as the data show it: active = inhibition above about 31%; inactive = the rest.

A short description of one experiment: MRP1 drug-resistance reversers in H69AR cells – cell-based, doxorubicin co-treatment, pilot screen (AID 601). Conditions: H69AR cells, CellTiter-Glo, 72 h; compound alone cytotoxicity; at 10 µM. A general note: ATP-based viability assays read luminescence as a measure of living cells.
One may read the viability as a read-out of living cells in per cent, often relative to untreated cells. As for `COc1cccc(C2=NOC(C(=O)N3CCN(c4ccccc4)CC3)C2)c1OC` (stereo not given), the viability was determined as 86.5%.
Consider `O=C(Nc1ccc2c(c1)OCO2)c1ccc(CN2CCOCC2)cc1`, for which the viability turned out to be 97.3%.
With `O=C(Cn1nc(Cc2ccncc2)c2ccccc2c1=O)N1CCc2ccccc2C1`, the viability worked out at 96.5%.
Regarding `CCOCCCNC(=O)c1ccc2c(c1)N(Cc1ccccc1)C(=O)CS2=O` (stereo not given), the viability stood at 106%.
Regarding `CS(=O)(=O)Nc1ccccc1C(=O)O`, the viability is 98.8%.
On to `CCOC(=O)N1CCC(Nc2ncnc3c2cnn3-c2ccc(C)cc2C)CC1`, for which the viability amounted to 72.7%.
With `CC1(C)C(c2ccccc2)=NC(c2ccccc2)N1O` (stereo not given), the viability turned out to be 91.4%.
For the compound `O=C(CS(=O)(=O)Cc1ccccc1)Nc1nc2ccccc2s1`, the viability is 92.1%.
Take `CCOC(=O)N1CCN(C(=O)COc2ccc(S(=O)(=O)NC(C)C)cc2)CC1`: the viability was 90.3%.
In the case of `COc1ccc(N2CCN(CCNC(=O)CCS(=O)(=O)c3cccc4nsnc34)CC2)cc1`, the viability amounted to 103%.
In the case of `COc1cccc(C2CC(=O)Nc3c2c(=O)n(C)c(=O)n3C)c1OC` (stereo not given), the viability came out at 102%.
On the same count and under the same terms, as for `CCN1C(=O)c2ccccc2S(=O)c2ccc(C(=O)NC3CC3)cc21` (stereo not given), the figure is 105%.
On the same count and under the same terms, for `CCOC(=O)CCc1c(C)nc2cc(-c3ccc(F)cc3)[nH]n2c1=O` the value was 101%.
Take `CCC(C)(C(=O)NC1CCCC1)N(Cc1cccs1)C(C)=O` (stereo not given): the viability is 96.9%.
For the compound `COc1ccccc1NC(=O)C1(C)Cc2ccccc2C(=O)O1` (stereo not given), the viability was found to be 91.7%.
As for `COC(=O)c1sc(NC(=O)COc2ccccc2OC)nc1C`, the viability was determined as 95.1%.
Still for that read-out and setting: for `O=C(Nc1ccc2c(c1)OCCO2)NC1CCCCC1` the value was 85.9%; for `c1ccc2c(c1)nc(NCCN1CCOCC1)c1nncn12`, 94.7%.
`O=C(c1ccc(Br)cc1)N1CCN(S(=O)(=O)c2ccccc2)CC1`: the viability was 92.6%.
Regarding `C/C=C/Cn1c(SCCCc2ccccc2)nc2c1c(=O)[nH]c(=O)n2C`, the viability is 69.6%.
Take `O=c1c2ccccc2nc(SCc2nc(-c3ccccc3)no2)n1-c1ccc(F)cc1`: the viability was found to be 89.7%.
Still for that read-out and setting: as for `Cn1c(=O)c2c(nc3sccn32)n(C)c1=O`, the figure is 87.7%; as for `CCCCOc1ccc(-c2ncc(Cl)cn2)cc1`, 93.9%; as for `CCOC(=O)c1ccc(N2Cc3cc(C)c(C)cc3C2)cc1O`, 97.3%.
Same read-out and setting: for `O=C(CSc1nc(-c2ccco2)cc(C(F)(F)F)n1)NCCCn1ccnc1` the value was 94.7%; for `COc1cccc(NC(=O)CSc2nnc(Cc3cccn3C)n2-c2ccc(F)cc2)c1`, 78.2%; for `CCOC(=O)c1ccc(-n2c(C)nc3c(cnn3-c3ccccc3C)c2=O)cc1`, 98.1%.
Same read-out and setting: for `CCOC(=O)C1=C(C)N(C)C(=O)NC1c1ccccc1OC` (stereo not given) the value was 175%.
Turning to `Cc1ccc(CSc2nc3c(c(=O)[nH]2)CCC3)cc1`, the viability was 93.1%.
Regarding `CCOC(=O)c1c(C)n(C)c2c(C)cc(O)c(OC(C)=O)c12`, the viability was found to be 101%.
For `Cc1ccccc1NC(=O)C1CCCN(S(=O)(=O)c2cnc[nH]2)C1` (stereo not given), the viability was 92.6%.
For the compound `O=C(NCc1ccc(F)cc1)c1cc2ccccn2n1`, the viability worked out at 98.2%.
For `CCCNC(=O)C1CCN(S(=O)(=O)c2ccc3nc4c(c(C(=O)O)c3c2)CCCCC4)CC1`, the viability was 98.7%.
Regarding `COc1ccc2[nH]c(C)c(CCN3C(=O)OC(C)(C)C3(C)O)c2c1` (stereo not given), the viability came to 81.5%.
With `COc1ccc(N(CC(=O)Nc2ccc3c(c2)OCO3)S(=O)(=O)c2c(C)nn(C)c2C)cc1`, the viability is 99%.
As to `Cc1onc(-c2ccccc2Cl)c1C(=O)Nc1cnn(Cc2ccccc2)c1`, the viability stood at 81.5%.
The same measure, in the same setting: for `CCOCCCNC(=O)CN1CCN(Cc2ccccc2C)C1=O` the value was 97%; for `CCN1C(=O)c2cccc3c(NC(=O)c4ccc(S(=O)(=O)N(C)C)cc4)ccc1c23`, 65.9%; for `O=C(Nc1cccc2ccccc12)c1ccc(Br)o1`, 84%.
On the same count and under the same terms, as for `c1ccc(-c2cn3cccnc3n2)cc1`, the figure is 101%.

The nature of a further experiment: yeast transport mutant growth inhibition pilot in 384-well plates, post-Golgi transport modulator project (AID 636). The following applies: absorbance 615 nm, about 18 h, stronger effect = higher value.
As a reminder, the inhibition is the drop in the measured response relative to a control, in per cent. With `COc1cccc(C2=NOC(C(=O)N3CCN(c4ccccc4)CC3)C2)c1OC` (stereo not given), the inhibition is -6.13% (inactive).
`O=C(Nc1ccc2c(c1)OCO2)c1ccc(CN2CCOCC2)cc1`: the inhibition was -7.07% (inactive).
Take `O=C(Cn1nc(Cc2ccncc2)c2ccccc2c1=O)N1CCc2ccccc2C1`: the inhibition was -0.27% (inactive).
With `CCOCCCNC(=O)c1ccc2c(c1)N(Cc1ccccc1)C(=O)CS2=O` (stereo not given), the inhibition is 0.13% (inactive).
With `CS(=O)(=O)Nc1ccccc1C(=O)O`, the inhibition was -2.34% (inactive).
On to `CCOC(=O)N1CCC(Nc2ncnc3c2cnn3-c2ccc(C)cc2C)CC1`, for which the inhibition was -4% (inactive).
With `CC1(C)C(c2ccccc2)=NC(c2ccccc2)N1O` (stereo not given), the inhibition is -0.78% (inactive).
`O=C(CS(=O)(=O)Cc1ccccc1)Nc1nc2ccccc2s1`: the inhibition is -0.13% (inactive).
In the case of `CCOC(=O)N1CCN(C(=O)COc2ccc(S(=O)(=O)NC(C)C)cc2)CC1`, the inhibition was -5.07% (inactive).
As for `COc1ccc(N2CCN(CCNC(=O)CCS(=O)(=O)c3cccc4nsnc34)CC2)cc1`, the inhibition was -6.58% (inactive).
Turning to `COc1cccc(C2CC(=O)Nc3c2c(=O)n(C)c(=O)n3C)c1OC` (stereo not given), the inhibition is 1.33% (inactive).
`CCN1C(=O)c2ccccc2S(=O)c2ccc(C(=O)NC3CC3)cc21` (stereo not given): the inhibition was -2.8% (inactive).
On to `CCOC(=O)CCc1c(C)nc2cc(-c3ccc(F)cc3)[nH]n2c1=O`, for which the inhibition was -5.45% (inactive).
With `CCC(C)(C(=O)NC1CCCC1)N(Cc1cccs1)C(C)=O` (stereo not given), the inhibition was -9.04% (inactive).
As to `COc1ccccc1NC(=O)C1(C)Cc2ccccc2C(=O)O1` (stereo not given), the inhibition is -2.82% (inactive).
Take `COC(=O)c1sc(NC(=O)COc2ccccc2OC)nc1C`: the inhibition is -6.22% (inactive).
`O=C(Nc1ccc2c(c1)OCCO2)NC1CCCCC1`: the inhibition is -4.27% (inactive).
For `c1ccc2c(c1)nc(NCCN1CCOCC1)c1nncn12`, the inhibition was -1.67% (inactive).
Regarding `O=C(c1ccc(Br)cc1)N1CCN(S(=O)(=O)c2ccccc2)CC1`, the inhibition was 3.33% (inactive).
With `C/C=C/Cn1c(SCCCc2ccccc2)nc2c1c(=O)[nH]c(=O)n2C`, the inhibition was 1.07% (inactive).
Take `O=c1c2ccccc2nc(SCc2nc(-c3ccccc3)no2)n1-c1ccc(F)cc1`: the inhibition was -5.73% (inactive).
For the compound `Cn1c(=O)c2c(nc3sccn32)n(C)c1=O`, the inhibition was -3.51% (inactive).
As to `CCCCOc1ccc(-c2ncc(Cl)cn2)cc1`, the inhibition is -4.94% (inactive).
Same read-out and setting: for `CCOC(=O)c1ccc(N2Cc3cc(C)c(C)cc3C2)cc1O` the value was 4.27% (inactive).
Same read-out and setting: for `O=C(CSc1nc(-c2ccco2)cc(C(F)(F)F)n1)NCCCn1ccnc1` the value was -2.53% (inactive); for `COc1cccc(NC(=O)CSc2nnc(Cc3cccn3C)n2-c2ccc(F)cc2)c1`, -7.73% (inactive); for `CCOC(=O)c1ccc(-n2c(C)nc3c(cnn3-c3ccccc3C)c2=O)cc1`, -0.8% (inactive).
Consider `CCOC(=O)C1=C(C)N(C)C(=O)NC1c1ccccc1OC` (stereo not given), for which the inhibition was -8.24% (inactive).
For the compound `Cc1ccc(CSc2nc3c(c(=O)[nH]2)CCC3)cc1`, the inhibition was -0.13% (inactive).
For `CCOC(=O)c1c(C)n(C)c2c(C)cc(O)c(OC(C)=O)c12`, the inhibition was -3.9% (inactive).
Consider `Cc1ccccc1NC(=O)C1CCCN(S(=O)(=O)c2cnc[nH]2)C1` (stereo not given), for which the inhibition is -3.87% (inactive).
Consider `O=C(NCc1ccc(F)cc1)c1cc2ccccn2n1`, for which the inhibition is -2.95% (inactive).
With `CCCNC(=O)C1CCN(S(=O)(=O)c2ccc3nc4c(c(C(=O)O)c3c2)CCCCC4)CC1`, the inhibition is -1.87% (inactive).
Consider `COc1ccc2[nH]c(C)c(CCN3C(=O)OC(C)(C)C3(C)O)c2c1` (stereo not given), for which the inhibition is -5.73% (inactive).
Regarding `COc1ccc(N(CC(=O)Nc2ccc3c(c2)OCO3)S(=O)(=O)c2c(C)nn(C)c2C)cc1`, the inhibition is -0.38% (inactive).
With `Cc1onc(-c2ccccc2Cl)c1C(=O)Nc1cnn(Cc2ccccc2)c1`, the inhibition was -5.73% (inactive).
As for `CCOCCCNC(=O)CN1CCN(Cc2ccccc2C)C1=O`, the inhibition was -6.8% (inactive).
In the case of `CCN1C(=O)c2cccc3c(NC(=O)c4ccc(S(=O)(=O)N(C)C)cc4)ccc1c23`, the inhibition is 1.79% (inactive).
As to `O=C(Nc1cccc2ccccc12)c1ccc(Br)o1`, the inhibition was -3.25% (inactive).
Consider `c1ccc(-c2cn3cccnc3n2)cc1`, for which the inhibition was -6.45% (inactive).
